# About 3,300 (8.5%) of roughly 39,000 compounds were called active. What follows is part of a selection rich in actives, with near analogues and random picks from the rest.
# Test system: HepG2
# Experiment: cytotoxicity call (relative viability < 0.9)
# Conditions: 10 µM
row,SMILES,cytotoxicity call
1,C[C@@H]1CN([C@@H](C)CO)C(=O)c2cc(C#CC3(O)CCCC3)cnc2O[C@H]1CN(C)S(=O)(=O)c1ccc(F)cc1,inactive
2,CN(C)c1ccc(C(=C2C=CC(=[N+](C)C)C=C2)c2ccc(N(C)C)cc2)cc1.[Cl-],active
3,C[C@H](CO)N1C[C@H](C)[C@H](CN(C)Cc2cccc3c2OCCCO3)OCc2cn(nn2)CCCC1=O,inactive
4,C[C@@H]1CN([C@@H](C)CO)C(=O)Cc2cc(NC(=O)CCN3CCOCC3)ccc2O[C@H]1CN(C)C(=O)Nc1ccccc1,inactive
5,C[C@H]1CN([C@@H](C)CO)C(=O)Cc2cc(NC(=O)C3CCCCC3)ccc2O[C@H]1CN(C)Cc1ccc(C(=O)Nc2ccccc2N)cc1,inactive
6,C[C@@H]1CN([C@H](C)CO)C(=O)Cc2cc(NS(C)(=O)=O)ccc2O[C@@H]1CN(C)C(=O)Nc1ccc(C(F)(F)F)cc1,inactive
7,C[C@@H]1CN([C@@H](C)CO)C(=O)c2cc(NS(=O)(=O)c3ccc(Cl)cc3)ccc2O[C@@H](C)CCCCO[C@@H]1CN(C)Cc1ccccc1,active
8,C[C@H](CO)N1C[C@H](C)[C@H](CN(C)C(=O)CN(C)C)Oc2cc(C#CCN(C)C)ccc2S1(=O)=O,inactive
9,C[C@@H]1CN([C@H](C)CO)C(=O)c2cccc(NS(=O)(=O)c3ccc(Cl)cc3)c2O[C@H]1CN(C)Cc1ccc(C(=O)Nc2ccccc2N)cc1,inactive
10,C[C@@H]1CN([C@H](C)CO)C(=O)c2cc(-c3ccc(C(=O)N(C)C)cc3)cnc2O[C@@H]1CN(C)C(=O)CN(C)C,inactive
11,C[C@@H]1CN([C@H](C)CO)C(=O)Cc2cc(NC(=O)Cc3cn(C)c4ccccc34)ccc2O[C@@H]1CN(C)C(=O)Nc1ccc(C(F)(F)F)cc1,inactive
12,C[C@H](CO)N1C[C@H](C)[C@@H](CN(C)S(=O)(=O)c2cn(C)cn2)Oc2ccc(NS(=O)(=O)c3cccs3)cc2CC1=O,inactive
13,O=C(C[C@@H]1C[C@H]2c3cc(NS(=O)(=O)c4ccc(F)cc4)ccc3O[C@H]2[C@@H](CO)O1)NCc1cccc(F)c1,inactive
14,CC(C)CC#Cc1ccc2c(c1)O[C@H](CN(C)CC1CCOCC1)[C@@H](C)CN([C@H](C)CO)S2(=O)=O,inactive
15,C[C@@H]1CN([C@H](C)CO)S(=O)(=O)c2ccc(C#CCN(C)C)cc2O[C@H]1CN(C)Cc1ccc(F)cc1,active
16,COc1ccc(S(=O)(=O)N(C)C[C@@H]2Oc3cc(C#CC4CCCC4)ccc3S(=O)(=O)N([C@H](C)CO)C[C@H]2C)cc1,inactive
17,C=CCN1C(=O)[C@]2(O[C@H](CCO)[C@@H]([Si](C)(C)c3ccc(OC)cc3)[C@@H]2C)c2cc(NC(=O)[C@H](C)O)ccc21,inactive
18,C[C@H]1CN([C@@H](C)CO)C(=O)Cc2cc(NC(=O)CCN3CCOCC3)ccc2O[C@H]1CN(C)S(=O)(=O)c1ccccc1,inactive
19,C[C@H](CO)N1C[C@H](C)[C@H](CN(C)Cc2ccc(Cl)c(Cl)c2)Oc2ccc(NC(=O)CCCCCC(=O)Nc3ccccc3N)cc2CC1=O,inactive
20,C[C@H]1CCCCO[C@H](CN(C)S(=O)(=O)c2ccc(F)cc2)[C@@H](C)CN([C@@H](C)CO)C(=O)c2cc(NC(=O)c3ccccc3)ccc2O1,active
21,C[C@H]1CN([C@@H](C)CO)C(=O)Cc2cc(NC(=O)C3CCCCC3)ccc2O[C@H]1CN(C)Cc1ccc(Oc2ccccc2)cc1,active

row,SMILES,cytotoxicity call
1,COc1ccc(CN(C)C[C@H]2OCCCC[C@H](C)Oc3ccc(NC(=O)Nc4ccc5c(c4)OCO5)cc3C(=O)N([C@@H](C)CO)C[C@@H]2C)cc1,active
2,Cc1ccc(S(=O)(=O)N(C)C[C@H]2Oc3c(NS(C)(=O)=O)cccc3C(=O)N([C@H](C)CO)C[C@@H]2C)cc1,inactive
3,CC(=O)NCCCC[C@@H]1NC(=O)[C@H]2C[C@@H](C(=O)NCCCC[N+](C)(C)C)[C@@H](c3ccc(O)cc3)N2C1=O,active
4,C[C@H](CO)N1C[C@H](C)[C@H](CN(C)Cc2ccc(Cl)c(Cl)c2)Oc2ccc(NC(=O)Cc3ccccc3)cc2CC1=O,inactive
5,C[C@@H]1CN([C@H](C)CO)C(=O)c2cccc(NC(=O)c3ccncc3)c2O[C@H]1CN(C)Cc1ccncc1,inactive
6,COc1ccc([C@@H]2C/C=C\C[C@@H](c3cccc(Cl)c3)NC(=O)[C@@H](c3ccccc3)CC(=O)N2)c(OC)c1,inactive
7,C[C@H]1CN([C@@H](C)CO)C(=O)c2cccc(NC(=O)Nc3ccc4c(c3)OCO4)c2O[C@@H]1CN(C)Cc1ccc(C(=O)Nc2ccccc2N)cc1,inactive
8,CSCC[C@H]1NC(=O)NC1=O,inactive
9,Cn1c(=O)cc(N2CCC[C@@H](N)C2)n(Cc2ccccc2C#N)c1=O,inactive
10,C[C@@H]1C=CNN1C(=O)c1cccnc1,inactive
11,COc1ccc(CN(C)C[C@@H]2Oc3ccc(NS(=O)(=O)c4c(C)noc4C)cc3CC(=O)N([C@H](C)CO)C[C@@H]2C)cc1,inactive
12,CO[C@@H]1CN(C)C(=O)c2ccc(NC(=O)CC(F)(F)F)cc2OC[C@@H](C)N(C(=O)C2CCOCC2)C[C@@H]1C,inactive
13,COc1ccc(NC(=O)[C@H]2[C@@H](c3ccc(C)cc3)CC(=O)N2C(=O)OCc2ccccc2)c2ncccc12,active
14,COc1ccc(C(=O)Nc2ccc(CN3C(=O)[C@@]4(O[C@@H](CC(=O)N5Cc6ccccc6C[C@H]5CO)[C@H]([Si](C)(C)c5ccc(OC)cc5)[C@H]4C)c4ccccc43)cc2)cc1,inactive
15,Cc1cc2nc3c(=O)[nH]c(=O)nc-3n(CC(O)C(O)C(O)CO)c2cc1C (configuration not stated),inactive
16,Cc1cc(C)c2ccc(Cl)nc2n1,inactive
17,COc1ccc(NC(=O)Nc2cccc3c2O[C@@H](CN(C)Cc2ccc(C(=O)Nc4ccccc4N)cc2)[C@H](C)CN([C@H](C)CO)C3=O)cc1,inactive
18,C[C@@H]1CN([C@@H](C)CO)C(=O)c2ccccc2-c2ccccc2CO[C@@H]1CN(C)S(=O)(=O)c1cn(C)cn1,inactive
19,O=C(NCc1cccc(F)c1)[C@@H]1[C@@H](CO)[C@@H]2Cn3c(cccc3=O)[C@H]1N2C(=O)c1cnccn1,inactive
20,C[C@H]1CN([C@@H](C)CO)C(=O)Cc2cc(NC(=O)CCCCCC(=O)Nc3ccccc3N)ccc2O[C@@H]1CN(C)Cc1ccc(Oc2ccccc2)cc1,inactive
21,COc1cc(C=Cc2ccc(O)cc2)cc(OC)c1,active

row,SMILES,cytotoxicity call
1,Cc1noc(C)c1S(=O)(=O)N(C)C[C@H]1OCCCC[C@@H](C)Oc2ccc(NC(=O)Nc3ccc(F)cc3)cc2C(=O)N([C@H](C)CO)C[C@@H]1C,inactive
2,C[C@@H]1CN([C@H](C)CO)C(=O)c2cc(NS(=O)(=O)c3ccc(F)cc3)ccc2O[C@H]1CN(C)S(C)(=O)=O,inactive
3,Cc1ccc(S(=O)(=O)N(C)C[C@@H]2Oc3ccc(NC(=O)Nc4ccc(C(F)(F)F)cc4)cc3C(=O)N([C@@H](C)CO)C[C@@H]2C)cc1,inactive
4,C[C@@H]1CN([C@H](C)CO)C(=O)Cc2cc(NC(=O)C3CCCCC3)ccc2O[C@@H]1CN(C)Cc1ccc(C(=O)Nc2ccccc2N)cc1,active
5,CC(C)=CCCC(C)=CCC1=C(C)C(=O)c2ccccc2C1=O,inactive
6,Cc1ccc(S(=O)(=O)Nc2ccc3c(c2)CC(=O)N([C@H](C)CO)C[C@@H](C)[C@H](CN(C)Cc2ccc(Cl)c(Cl)c2)O3)cc1,inactive
7,COc1ccc(C#Cc2cccc(-c3nc(C(=O)N[C@@H]4CCN(Cc5ccccc5)C4)cc4c3[C@@H](CCO)N(S(=O)C(C)(C)C)C4)c2)cc1OC (some centres not stated),inactive
8,COc1ccc2c(O[C@H]3CCCC[C@@H]3OC)nccc2c1-n1ccnc1-c1c[nH]c2c(N)c(F)cc(C#N)c12,active
9,Cc1noc(C)c1S(=O)(=O)Nc1ccc2c(c1)C(=O)N([C@@H](C)CO)C[C@@H](C)[C@@H](CN(C)S(=O)(=O)c1ccc(Cl)cc1)O2,inactive
10,CCOC(=O)C1=C(C)N[C@@]2(O)C[C@@H]1[C@H]1CO[C@@H]2O1,inactive
11,C[C@H](CO)N1C[C@H](C)[C@H](CN(C)Cc2ccc(C(F)(F)F)cc2)Oc2ccc(NC(=O)NC3CCCCC3)cc2C1=O,inactive
12,C[C@@H]1CCCCO[C@H](CN(C)S(=O)(=O)c2cn(C)cn2)[C@@H](C)CN([C@H](C)CO)C(=O)c2cc(N(C)C)ccc2O1,inactive
13,CN(C)c1ccc(NC(=O)CN)cc1,active
14,COc1ccc(CN(C)C[C@@H]2OCCCC[C@@H](C)Oc3ccc(NC(=O)Nc4ccc(OC)cc4)cc3C(=O)N([C@H](C)CO)C[C@@H]2C)cc1,inactive
15,Cn1nc(CNc2ncccn2)c2c1CNCC2,inactive
16,C[C@H](CO)N1C[C@H](C)[C@@H](CN(C)C(=O)Nc2cccc3ccccc23)OCCCC[C@H](C)Oc2ccc(NC(=O)C3CCCCC3)cc2C1=O,inactive
17,Cc1ccc(NC(=O)c2ccc(CN3CC[C@H](N(C)C)C3)c(C(F)(F)F)c2)cc1Nc1nccc(-c2cncnc2)n1,active
18,C[C@@H]1CN([C@H](C)CO)C(=O)CCCn2cc(nn2)CO[C@H]1CN(C)Cc1cccc2c1OCCCO2,inactive
19,C[C@@H]1CCCCO[C@@H](CN(C)C(=O)Nc2ccccc2)[C@H](C)CN([C@@H](C)CO)C(=O)c2cc(NS(=O)(=O)c3cccs3)ccc2O1,inactive
20,C[C@H](CO)N1C[C@H](C)[C@H](CN(C)Cc2ccc(Cl)c(Cl)c2)Oc2ccc(NC(=O)Nc3ccccc3)cc2CC1=O,active
21,COc1ccc(CN(C)C[C@@H]2Oc3ccc(NC(=O)Cn4cnnn4)cc3CC(=O)N([C@@H](C)CO)C[C@@H]2C)cc1,inactive

row,SMILES,cytotoxicity call
1,C=CC[C@H](Nc1ccccc1C)c1ccc(Cl)cc1,inactive
2,CCCNC(=O)N1C[C@@H](O)COC[C@H]2O[C@H](CC(=O)N3CCOCC3)CC[C@@H]21,inactive
3,COc1ccc(CN(C)C[C@@H]2OCCCC[C@H](C)Oc3ccc(NC(=O)Nc4ccc(F)cc4)cc3C(=O)N([C@H](C)CO)C[C@H]2C)cc1,inactive
4,COc1ccc(NC(=O)N(C)C[C@H]2OCCCC[C@@H](C)Oc3ccc(NC(=O)Nc4c(C)noc4C)cc3C(=O)N([C@H](C)CO)C[C@@H]2C)cc1,inactive
5,Cc1ccc(S(=O)(=O)N(C)C[C@@H]2OCCCC[C@@H](C)Oc3ccc(NS(=O)(=O)c4ccc(F)cc4)cc3C(=O)N([C@H](C)CO)C[C@H]2C)cc1,active
6,OCC(O)C(O)CO (configuration not stated),inactive
7,C[C@H]1CN([C@@H](C)CO)C(=O)Cc2cc(NC(=O)Nc3ccccc3)ccc2O[C@@H]1CN(C)Cc1ccc(Oc2ccccc2)cc1,active
8,C[C@@H]1CN([C@H](C)CO)C(=O)c2cc(NS(=O)(=O)c3ccc(Cl)cc3)ccc2O[C@@H](C)CCCCO[C@H]1CN(C)Cc1ccc2c(c1)OCO2,inactive
9,O=S(=O)(NCC[C@H]1CC[C@H](NS(=O)(=O)c2ccccc2Cl)[C@@H](CO)O1)c1ccc(F)cc1,active
10,Cc1ccc(NC(=N)N=C(N)N)c(C)c1,inactive
11,C[C@H](CO)N1C[C@H](C)[C@@H](CN(C)CC2CCCCC2)Oc2c(NC(=O)Nc3ccccc3)cccc2C1=O,inactive
12,C[C@H]1CN([C@@H](C)CO)C(=O)c2cccc(NC(=O)Nc3ccc(C(F)(F)F)cc3)c2O[C@H]1CN(C)S(C)(=O)=O,inactive
13,C[C@H]1CN([C@@H](C)CO)C(=O)Cc2cc(NS(=O)(=O)c3ccc(F)cc3)ccc2O[C@H]1CN(C)Cc1ccc(-c2ccccc2)cc1,inactive
14,O=C(Nc1ccccc1)C1=C[C@H](c2ccc3c(c2)Cc2ccccc2-3)C[C@H](OCc2ccc(CO)cc2)O1,inactive
15,CCCc1nn(C)c2c(=O)[nH]c(-c3cc(S(=O)(=O)N4CCN(C)CC4)ccc3OCC)nc12.O=C(O)CC(O)(CC(=O)O)C(=O)O,active
16,C[C@@H]1CN([C@H](C)CO)C(=O)c2cc(Br)cnc2O[C@H]1CN(C)C(=O)Nc1ccc2c(c1)OCO2,inactive
17,C[C@@H]1CCCCO[C@@H](CN(C)Cc2ccccc2)[C@H](C)CN([C@@H](C)CO)C(=O)c2cc(NS(=O)(=O)c3ccc(F)cc3)ccc2O1,inactive
18,CC(C)NC(=O)N(C)C[C@@H]1Oc2ccc(NC(=O)CCCN(C)C)cc2C(=O)N([C@@H](C)CO)C[C@@H]1C,inactive
19,COc1ccc(NC(=O)Nc2ccc3c(c2)C(=O)N([C@@H](C)CO)C[C@H](C)[C@H](CN(C)S(C)(=O)=O)O3)cc1,active
